Our source for the Potency values is PubChem BioAssay (NCATS).

“And” between values parts separate entries of the source, which are not always exact repeats. Equal entries are not always repeated. Results filed as inconclusive are left out. A call without a number means that no potency is given here. The source made the active and inactive calls. Calls come from the whole dose curve; as a rule, active = well fitted inhibition curve with a large enough effect; inconclusive = small, poorly fitted or top-dose-only effect; inactive = no such curve, though single readings can be large or run the other way.
Potency is the fitted concentration of half-maximal effect.

The nature of this experiment: Primary qHTS for inhibitors of nuclear receptor binding SET domain protein 2 (NSD2) in an RCH-ACV wild type WT cells (2C) (AID 1645877). Note: nearly all actives have a fitted effect of over 70% in size. The conditions noted are these: RCH-ACV (leukaemia line) NSD2 WT (2C) viability, CellTiter-Glo, 72 h; series mostly up to 44.9 µM. (In general: qHTS replaces the single test concentration by a dilution series.)
Consider `CCN(CC)CC(=O)Oc1ccc(NC(C)=O)cc1`, for which the Potency result was “inactive”.

For the compound `CC(=O)c1cc2ccccc2s1`, the Potency entry was “inactive”.

Take `CC(NCCC(c1ccccc1)c1ccccc1)c1ccccc1` (configuration not stated): the Potency is 18.8 µM (active).

In the case of `CCCC(=O)O[C@]1(C(=O)CCl)[C@@H](C)C[C@H]2[C@@H]3CCC4=CC(=O)C=C[C@]4(C)[C@@]3(F)C(=O)C[C@@]21C`, the Potency was 0.0007 µM (active).

Turning to `COC(=O)/C=C(/C)N`, the Potency result is “inactive”.

As for `CC(=O)OC[C@H]1O[C@@H](OC(C)=O)[C@H](OC(C)=O)[C@@H]1OC(C)=O`, the Potency result is “inactive”.

On to `O=C(CCCl)NCc1ccccc1`, for which the Potency result was “inactive”.

For `OCCCc1ccccc1`, the Potency result was “inactive”.

`Nc1ccc(O)cc1`: the Potency entry was “inactive”.

`CSc1ccc(/C=C2/C(C)=C(CC(=O)O)c3cc(F)ccc32)cc1`: the Potency entry is “inactive”.

Take `CCCC(CCC)(C(=O)OCC)C(=O)OCC`: the Potency entry is “inactive”.

As for `CCOc1ncc(F)c(=O)[nH]1`, the Potency entry is “inactive”.

As to `CCN1CCN(C(=O)N[C@@H](C(=O)N[C@@H]2C(=O)N3[C@@H]2SC(C)(C)[C@H]3C(=O)O)c2ccccc2)C(=O)C1=O`, the Potency entry was “inactive”.

With `O=C1Nc2cc(Cl)ccc2Oc2ccccc21`, the Potency result was “inactive”.

For the compound `CC(C)OP(=O)(CP(=O)(OC(C)C)OC(C)C)OC(C)C`, the Potency result was “inactive”.

On to `CC(=O)O[C@@H]1CC2C3CCc4cc(OC(=O)c5ccccc5)ccc4C3CCC2(C)[C@H]1OC(C)=O` (some centres not stated), for which the Potency result is “inactive”.

As for `Cc1ncc([N+](=O)[O-])n1C`, the Potency result is “inactive”.

Consider `Brc1ccccc1-c1ccccc1`, for which the Potency entry is “inactive”.

Regarding `CC1(C)O[C@@H]2C[C@H]3[C@@H]4CCC5=CC(=O)C=C[C@]5(C)[C@@]4(F)[C@@H](O)C[C@]3(C)[C@]2(C(=O)CO)O1`, the Potency is 59.6 nM (active) and 13.2 nM (active).

In the case of `COCCOCC(OC)OC`, the Potency entry is “inactive”.

In the case of `N#C/C(=C1/SC[C@@H](c2ccc(Cl)cc2Cl)S1)n1ccnc1`, the Potency was 11.9 µM (active).

As for `C/C(=C1\CCOC(=O)S1)N(C=O)Cc1cnc(C)nc1N`, the Potency entry was “inactive”.

`Nc1c[n+](N2CCOCC2)no1`: the Potency result is “inactive”.

Regarding `CN(C)CCN1CCN(c2cccc(Cl)c2)C1=O`, the Potency result was “inactive”.

As to `CCCCCC[C@@H](CCC)C(=O)O`, the Potency result is “inactive”.

`O=C(Oc1ccccc1)c1ccccc1O`: the Potency result is “inactive”.

As to `O=C(CCCCC(=O)Nc1c(I)cc(I)c(C(=O)O)c1I)Nc1c(I)cc(I)c(C(=O)O)c1I`, the Potency entry was “inactive”.

Turning to `CC(C)(C)c1ccc(O)c(O)c1`, the Potency was 2.17 µM (active).

With `CN(CC1(C)CCCO1)S(=O)(=O)c1ccc(Cl)c(S(N)(=O)=O)c1` (configuration not stated), the Potency entry is “inactive”.

`CCOC(=O)C(=O)CCc1ccccc1`: the Potency result is “inactive”.

Consider `C[C@@]12CCC[C@H]1[C@@H]1CC[C@H]3C[C@@H](O)CC[C@]3(C)[C@H]1CC2`, for which the Potency entry was “inactive”.

In the case of `O=C(CCOCCOCCOCCOCCC(=O)Nc1c(I)cc(I)c(C(=O)O)c1I)Nc1c(I)cc(I)c(C(=O)O)c1I`, the Potency entry is “inactive”.

As to `CCCc1ncc(C(=O)O)s1`, the Potency result is “inactive”.

`O=C(O)Cn1cnnn1`: the Potency entry is “inactive”.

For the compound `CCN(CC)CCN`, the Potency entry was “inactive”.

Consider `CCOC(=O)NNc1nncc2ccccc12`, for which the Potency result was “inactive”.

On to `C/C(=N/NC(=O)c1ccncc1)C(=O)O`, for which the Potency result was “inactive”.
